In PMC10668032, “Altered binding affinity of SIX1-Q177R correlates with enhanced WNT5A and WNT pathway effector expression in Wilms tumor”:
Over roughly 33,000 sequences, “e-score” has its median near -0.05; the highest 2% begin near 0.38. The list comes from a sample in which the highest values are over-represented; it also holds similar and randomly drawn sequences.

biological target: T1, SIX1-Q177R homeodomain (human, UniProt Q15475 108-198, Q177R); experiment: universal protein binding microarray; Universal all-10-mer PBM (8x60K, AMADID 030236), 300 nM GST-tagged protein, Alexa Fluor 488 anti-GST; buffer, salt, pH and temperature not stated (as in Berger); high values mean tight binding; settings: protein: ivt; tags: N-terminal GST; dsDNA, one strand shown
T1 sequence: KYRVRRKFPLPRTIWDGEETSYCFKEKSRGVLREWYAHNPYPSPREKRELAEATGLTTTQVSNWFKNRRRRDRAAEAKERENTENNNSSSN
Summary of the method: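 GST-tagged homeodomains were made by in vitro transcription/translation and quantified by anti-GST western blot against a recombinant GST standard curve. They were applied in duplicate at 300 nM final concentration to universal 'all 10-mer' protein binding microarrays (8×60K format). Binding was quantified as 8-mer E-scores with the Universal PBM Analysis Suite.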

Sequence | binding signal [E-score]
ATTAAAAC | 0.158 ± 0.019
AACGACAC | 0.4466 ± 0.00332
GTCAAACA | 0.1886 ± 0.00104
CAACCACG | 0.155 ± 0.0108
GTCACACA | 0.215 ± 0.0441
AACACACT | 0.276 ± 0.0133
TAAACACA | 0.214 ± 0.0172
CACACTCC | 0.291 ± 0.0144
CACACGGC | 0.161 ± 0.0205
GGGTGCTA | 0.217 ± 0.00882
GCGAGTAC | 0.175 ± 0.00781
ACCCGCGA | 0.239 ± 0.0203
CCCGCGTC | 0.193 ± 0.0507
CCCATACA | 0.192 ± 0.0397
TGTAAGAA | 0.294 ± 0.0277
AATGATAC | 0.212 ± 0.0688
GAAGATAC | 0.16 ± 0.0546
ACAAGGTG | 0.264 ± 0.0157
CAGATTCG | 0.161 ± 0.0252
ACGCAGTG | 0.212 ± 0.0202
ACCCACAG | 0.217 ± 0.00978
CGTGTTAA | 0.391 ± 0.0262
ACGTGTAC | 0.387 ± 0.0177
CACGGTAC | 0.186 ± 0.0635
GGCTACAC | 0.4245 ± 0.0031

Sequence | binding signal [E-score]
GGGTAACC | 0.196 ± 0.00371
CCCGACAC | 0.45 ± 0.0155
GGGGTAAA | 0.29 ± 0.0101
ACACAACA | 0.268 ± 0.0457
ATACCAAC | 0.163 ± 0.00749
CGATCACG | 0.173 ± 0.0459
CACTACCA | 0.227 ± 0.00878
CAGGTGTC | 0.474 ± 0.0095
ACCCTGAA | 0.21 ± 0.0501
AAGTCGTG | 0.169 ± 0.0361
GTGTAAGA | 0.411 ± 0.0296
CCCCTCGC | 0.169 ± 0.0263
ACAAGGGG | 0.185 ± 0.0199
CACTAATC | 0.172 ± 0.0411
CGACAACA | 0.245 ± 0.0238
CACGCCTG | 0.202 ± 0.0125
CACTTGAC | 0.258 ± 0.0158
ACCCTCGG | 0.2 ± 0.0194
CGGCACCG | 0.239 ± 0.0344
ATGTAACA | 0.2716 ± 0.000905
CGGGGATA | 0.202 ± 0.00822
CCGTGCTC | 0.226 ± 0.0264
GCACCTCA | 0.162 ± 0.0144
AATAGACA | 0.187 ± 0.00716
ACGAGGTG | 0.251 ± 0.0125

Sequence | binding signal [E-score]
GGGTCAGA | 0.196 ± 0.0143
AGTGTCGA | 0.408 ± 0.0268
GGAGTCAA | 0.2 ± 0.0177
CCTGACAC | 0.452 ± 0.00834
CGTGATCC | 0.195 ± 0.0306
CTTGACAC | 0.42915 ± 0.000184
AGCACACC | 0.38 ± 0.026
AGCAGGTG | 0.335 ± 0.0234
ACCAACGC | 0.246 ± 0.0108
CGGGGTCC | 0.241 ± 0.0168
ACACCAGA | 0.472 ± 0.00546
GGGGATCA | 0.275 ± 0.0112
ATGGATAC | 0.278 ± 0.0318
CACGCCGA | 0.194 ± 0.0137
CACCCAAG | 0.366 ± 0.00569
CATGATAC | 0.287 ± 0.0236
CACCACGG | 0.226 ± 0.00882
ACCCGTCT | 0.178 ± 0.0209
ACACTTCT | 0.374 ± 0.0413
AGTGTGTG | 0.197 ± 0.0254
CTAACCCC | 0.223 ± 0.0193
ATACGGTG | 0.276 ± 0.0116
ACGACACT | 0.4277 ± 0.00127
CCAAGCCC | 0.155 ± 0.0141
CTCCGACA | 0.175 ± 0.075

Sequence | binding signal [E-score]
GACACGGA | 0.418 ± 0.0309
GTCGTACA | 0.26 ± 0.00478
GTGCGTGA | 0.163 ± 0.0169
CATGGACA | 0.216 ± 0.0185
CCGATCCC | 0.221 ± 0.00253
ATGACACA | 0.275 ± 0.0196
ACACCCAC | 0.4683 ± 0.00307
GGAGGACA | 0.246 ± 0.019
GCCCACAC | 0.255 ± 0.0252
ATACGCGA | 0.151 ± 0.036
GTTTCACA | 0.161 ± 0.0356
ACCCGAGT | 0.259 ± 0.0341
GGTATATA | 0.1906 ± 0.000509
CAGTCACA | 0.1706 ± 0.000283
TCGTTACA | 0.278 ± 0.00887
CACTAACA | 0.284 ± 0.0307
ACCTGCCT | 0.198 ± 0.0238
ACCCCCGC | 0.318 ± 0.046
AACACCTG | 0.44457 ± 0.000354
TCGCACCA | 0.177 ± 0.0487
AAAGGGGG | 0.233 ± 0.0235
CTAGACAC | 0.393 ± 0.0124
CCCGCCCC | 0.1792 ± 0.00129
CCTGACGC | 0.161 ± 0.00552
ACCGACTC | 0.204 ± 0.0477

Sequence | binding signal [E-score]
GTGTCTGA | 0.364 ± 0.022
ACACGCAT | 0.383 ± 0.00385
CACAACAC | 0.38 ± 0.0127
AGACGGTG | 0.23 ± 0.0191
CACAACAA | 0.168 ± 0.00449
ATTGACTC | 0.162 ± 0.0495
TGGTGTAA | 0.486 ± 0.00978
ACGCACCC | 0.265 ± 0.0257
CACCACTA | 0.3486 ± 0.00204
CACACCCA | 0.382 ± 0.038
ACACACGG | 0.301 ± 0.0255
GGAACCCC | 0.165 ± 0.0247
GGGCGGTA | 0.18 ± 0.0297
GAGGGATC | 0.213 ± 0.0344
AGGACACT | 0.3795 ± 0.00235
CCGACACA | 0.295 ± 0.0445
TGGAGTAA | 0.233 ± 0.068
GCACCACC | 0.261 ± 0.00493
CACTCAAG | 0.264 ± 0.00106
GGCACACA | 0.179 ± 0.0131
GTGTTCTA | 0.392 ± 0.00814
CCAAACAC | 0.3825 ± 0.00157
CGCATTGC | 0.166 ± 0.0234
CCCACGGA | 0.161 ± 0.00447
ACCGAATG | 0.173 ± 0.0343

Sequence | binding signal [E-score]
CACCCCTC | 0.3928 ± 0.00375
TGTCAGAA | 0.183 ± 0.0293
AGGGAGTG | 0.163 ± 0.00586
AATAGGTG | 0.207 ± 0.0434
CACGACTA | 0.22 ± 0.0605
TGTCCTAA | 0.241 ± 0.0454
CCCTCCCA | 0.176 ± 0.0422
GAGTCATA | 0.184 ± 0.0258
CGGGGTGC | 0.219 ± 0.0401
ACTGAGTG | 0.1766 ± 0.000721
CCCTGCAG | 0.185 ± 0.0216
AACGGTGC | 0.184 ± 0.0227
CGTGTCCA | 0.4 ± 0.0263
ATTGGGTG | 0.261 ± 0.0204
GCAGACAC | 0.352 ± 0.0222
CACCTCGG | 0.269 ± 0.00615
CACCAATG | 0.222 ± 0.00267
AGAGTACA | 0.186 ± 0.00263
ACACAGCG | 0.1958 ± 0.00148
GAACACAC | 0.319 ± 0.0348
ACCAGATA | 0.162 ± 0.0127
CGCACCCA | 0.193 ± 0.0349
GATCCCCA | 0.267 ± 0.0387
GTGTCAAC | 0.443 ± 0.00646
CACCCTAA | 0.3263 ± 0.00228

Sequence | binding signal [E-score]
ACTATGCG | 0.17 ± 0.0186
AGTGTGTA | 0.285 ± 0.00827
ACGACTCC | 0.309 ± 0.0346
ACACTGGC | 0.379 ± 0.00546
ACCTGACA | 0.228 ± 0.0625
CAGATACA | 0.313 ± 0.0113
ACCACAGT | 0.22 ± 0.00384
GGGAGTAC | 0.2586 ± 0.000728
CCCCAAGC | 0.228 ± 0.0222
TAGTGTGA | 0.258 ± 0.0135
ACACTGGA | 0.3915 ± 0.0011
GCCCACCC | 0.229 ± 0.0369
CCGGGGTC | 0.323 ± 0.0298
CACACACC | 0.389 ± 0.0305
CCCCCCAG | 0.162 ± 0.0223
GTGTACTA | 0.438 ± 0.0127
AACACCGC | 0.47579 ± 0.000382
GACACTGC | 0.4326 ± 0.00138
ACTCCACC | 0.275 ± 0.00877
CACACTTC | 0.205 ± 0.0263
CCCGTGTC | 0.458 ± 0.00911
CGGGGATC | 0.212 ± 0.00313
AAAACACT | 0.301 ± 0.0568
CCTACGCA | 0.17 ± 0.0129
